We go through 29 compounds from PubChem BioAssay AID623994 (NMMLSC, 2012).

Results with a measured potency or affinity are listed apart. The source made the active and inactive calls.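 The calls were made as follows: active = compounds whose fitted concentration for half the maximal dye retention is below 100 µM; inactive = the rest.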

The target of the assay is Multidrug resistance protein CDR2 (Candida albicans (strain SC5314 / ATCC MYA-2876)) (UniProt P78595). The experiment in a line: CaCDR2 efflux pump inhibitors in yeast, dose response, S. cerevisiae AD1-8u, singleplex, Cherry Pick2 set (AID 623994). The settings on record: S. cerevisiae AD1-8u expressing CaCDR2, Nile Red efflux; series mostly up to 100 µM.
Sequence of Multidrug resistance protein CDR2 (Candida albicans (strain SC5314 / ATCC MYA-2876)) (P78595 whole entry, looked up): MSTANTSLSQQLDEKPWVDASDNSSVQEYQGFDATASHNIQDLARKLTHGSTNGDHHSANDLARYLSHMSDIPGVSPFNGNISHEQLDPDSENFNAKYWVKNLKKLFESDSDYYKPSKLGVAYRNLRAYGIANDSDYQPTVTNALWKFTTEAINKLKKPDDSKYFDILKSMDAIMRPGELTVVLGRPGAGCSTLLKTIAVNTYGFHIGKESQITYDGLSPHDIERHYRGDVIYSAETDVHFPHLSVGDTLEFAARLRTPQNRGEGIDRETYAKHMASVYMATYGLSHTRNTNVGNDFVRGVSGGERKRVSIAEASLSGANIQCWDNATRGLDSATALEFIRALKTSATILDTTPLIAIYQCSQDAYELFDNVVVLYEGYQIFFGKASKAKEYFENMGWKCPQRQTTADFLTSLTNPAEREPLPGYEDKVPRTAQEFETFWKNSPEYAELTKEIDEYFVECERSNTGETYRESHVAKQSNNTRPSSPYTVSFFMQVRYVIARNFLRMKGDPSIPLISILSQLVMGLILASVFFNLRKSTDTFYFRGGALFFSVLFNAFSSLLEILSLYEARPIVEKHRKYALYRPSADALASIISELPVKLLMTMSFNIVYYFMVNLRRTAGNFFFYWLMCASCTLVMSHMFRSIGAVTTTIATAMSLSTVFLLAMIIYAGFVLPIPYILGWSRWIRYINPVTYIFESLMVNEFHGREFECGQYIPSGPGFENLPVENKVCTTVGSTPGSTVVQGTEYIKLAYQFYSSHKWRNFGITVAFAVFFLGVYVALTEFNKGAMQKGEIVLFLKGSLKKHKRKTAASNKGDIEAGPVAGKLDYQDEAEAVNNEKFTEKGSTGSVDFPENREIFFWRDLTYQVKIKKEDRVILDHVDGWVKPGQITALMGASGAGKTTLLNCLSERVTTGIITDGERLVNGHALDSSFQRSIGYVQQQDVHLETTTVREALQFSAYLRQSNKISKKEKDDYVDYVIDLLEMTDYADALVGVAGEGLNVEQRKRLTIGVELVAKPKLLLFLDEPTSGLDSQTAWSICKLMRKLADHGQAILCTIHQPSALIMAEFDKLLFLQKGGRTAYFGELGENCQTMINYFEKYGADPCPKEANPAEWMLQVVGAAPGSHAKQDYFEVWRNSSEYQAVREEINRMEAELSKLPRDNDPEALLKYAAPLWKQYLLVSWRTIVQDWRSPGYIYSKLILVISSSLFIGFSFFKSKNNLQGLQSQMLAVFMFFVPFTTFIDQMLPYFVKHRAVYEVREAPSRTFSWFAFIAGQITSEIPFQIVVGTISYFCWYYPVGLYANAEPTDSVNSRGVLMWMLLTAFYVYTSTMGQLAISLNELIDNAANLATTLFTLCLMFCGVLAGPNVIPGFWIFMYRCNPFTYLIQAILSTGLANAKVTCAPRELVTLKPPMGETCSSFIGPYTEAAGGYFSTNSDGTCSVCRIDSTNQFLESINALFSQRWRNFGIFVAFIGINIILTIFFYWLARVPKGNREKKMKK
On to `Cc1ccc(N2CCN(C(=O)C3CCCN(c4ncnc5c4nc4n5CCCCC4)C3)CC2)c(C)c1` (centres undefined), for which the compound was called inactive.
As to `O=C(c1ccc2c(c1)OCO2)N1CCC2(CC1)Oc1ccc(F)cc1C(=O)C21CC(c2ccc(Cl)cc2)=NO1` (centres undefined), the call was inactive.
With `COc1ccc([C@H]2CC(=O)C=C(c3ccnc4ccc(Cl)cc34)C2)cc1` the entry was “inactive”; with `NS(=O)(=O)c1ccc(N2N=C(c3ccc(Br)cc3)CC2c2ccc(F)cc2)cc1` (centres undefined), “inactive”; with `CCCCNC(=O)C1CCC(CNc2nc(=S)[nH]c3ccccc23)CC1` (centres undefined), “inactive”.
With `CN1Cc2cc(C(=O)c3ccccc3O)cnc2NC1=O` the entry was “inactive”; with `O=C(C[n+]1cc(-c2ccc(Cl)cc2)n2c1CCC2)N1c2ccccc2Sc2ccccc21`, “inactive”; with `O=C(CSc1nnc(Cc2cccs2)n1Cc1ccco1)Nc1ccc(Br)cc1`, “inactive”.
For the compound `Cc1ccc(CN2C(=O)C(CC(C)C)Nc3ncnc(N4CCN(c5ccccc5)CC4)c32)cc1` (centres undefined), the compound was classed as inactive.
With `Cc1ccc(O)c(C(=O)c2cnc3c(c2)CN(C)C(=O)N3)c1` the entry was “inactive”.
With `NC1=NC[C@H](Cc2ccc(O)cc2)N1CCc1cc(C(F)(F)F)cc(C(F)(F)F)c1` the entry was “inactive”; with `CCCCCc1cc(=O)oc2c(C(CCN3CCCC(C)C3)c3ccc(N(C)C)cc3)c(OC)cc(OC)c12` (centres undefined), “inactive”; with `CCc1ccc(C2=NN(c3ccc(S(N)(=O)=O)cc3)C(c3ccc(F)cc3)C2)cc1` (centres undefined), “inactive”.
As to `Cc1cccc(C2CC(c3ccccc3)=NN2c2ccc(S(N)(=O)=O)cc2)c1` (centres undefined), the compound was called inactive.
As for `CCCCCCCCCC[N+](C)(C)CC/C=C1/c2ccccc2Sc2ccc(Cl)cc21`, the result was inactive.
With `Cc1cc(C(=O)NC2CC(C)(C)Cc3c2cnn3-c2ccc(F)cc2)no1` (centres undefined) the entry was “inactive”; with `COc1ccc(OC)c2sc(NC(=O)c3ccc(Br)s3)nc12`, “inactive”.
With `C[C@@]12C(=O)Nc3ccc(Cl)cc3C(=O)N1[C@H]1c3cc(Cl)ccc3OC[C@@H]1[C@@H]2c1ccccc1` the entry was “inactive”.
As for `COc1ccc(CCOC(=O)c2ccc(N)c([N+](=O)[O-])c2)cc1`, the result was inactive.
With `O=C(c1ccoc1)N1CCC2(CC1)Oc1ccc(F)cc1C(=O)C21CC(c2ccccc2)=NO1` (centres undefined) the entry was “inactive”.
With `O=C(c1ccc2c(c1)OCO2)N1CCC2(CC1)Oc1ccc(F)cc1C(=O)C21CC(c2ccccc2)=NO1` (centres undefined) the entry was “inactive”; with `NS(=O)(=O)c1ccc(N2N=C(c3ccccc3)CC2c2ccccc2)cc1` (centres undefined), “inactive”; with `NS(=O)(=O)c1ccc(N2N=C(c3ccccc3)CC2c2ccc(F)cc2)cc1` (centres undefined), “inactive”.
With `COc1ccc(CN2C(=O)C(C)Nc3ncnc(N4CCN(c5ccccc5)CC4)c32)cc1` (centres undefined) the entry was “inactive”.
Consider `COc1ccc(N2CCN(C(=O)C3CCCN(c4ncnc5c4nc4n5CCCCC4)C3)CC2)cc1` (centres undefined), for which the call was inactive.
With `COc1ccc2c(c1)OC[C@H]1[C@H]2N2C(=O)c3ccc(C)cc3NC(=O)[C@@]2(C)[C@H]1c1ccccc1` the entry was “inactive”; with `COc1ccc2nc(NC(=O)c3cccs3)sc2c1`, “inactive”; with `CCO[C@@H]1OC(C(=O)Nc2ccccc2)=C[C@H](c2ccc(Br)cc2)[C@H]1CCCO`, “inactive”.
With `CCO[C@@H]1OC(C(=O)Nc2ccccc2)=C[C@H](c2ccccc2)[C@H]1CCCO` the entry was “inactive”.
